# This excerpt belongs to a sample that is enriched for hits.
# Giardia kill = Giardia lamblia killing | Giardia lamblia trophozoite viability | activity change, % at 7.66 µM, hits read low | 340,000 compounds, 0.15% hits | AID 540267; in the data active = activity change below about -80%; inconclusive = between about -30% and that limit;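 note: parasites exposed to compound for two days anaerobically before the ATP read; % is set by controls: 0 for no effect and ±100 for the full control effect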
#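 Viability, read as ATP luminescence: trophozoites at 100 cells/well, compound added, 48 hrs anaerobic at 37 deg C, then 15-30 min room-temperature development before reading.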
# a7 integrin act = activates integrin-mediated alleviation for muscular dystrophy; Potency, µM (doses to about 38.3 µM), inactives show at the highest dose activation, usual class: activators; alpha7betagal myoblasts, beta-gal FDG fluorescence, 48 h; 350,000 compounds, 0.064% hits; AID 624291;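 note: potency is the fitted concentration of half-maximal effect; 100% = response of the positive control SU9516; nearly all actives have a fitted effect of over 60% in size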
#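 alpha7betagal+/- myoblasts (passage 13, 250/well) treated 48 h at 37C with compounds at 1:260 dilution of DMSO stock. Lysed, then beta-galactosidase activity read as FDG fluorescence (ex 480/em 540) after 30 min, with pre-read for autofluorescence.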
# RORg inh = inhibitors of mouse ROR gamma transcriptional activity. 310,000 compounds, 5.4% hits. AID 2551. P51450. Drosophila S2 Gal4-RORgamma UAS-luciferase reporter, 20 h. Potency, µM (highest dose often 53.6 µM), without a hit: at the top dose activity change, negative = inhibition, most hits filed as inhibitors; note: potency is the fitted concentration of half-maximal effect; % is set by controls: 0 for no effect and ±100 for the full control effect; nearly all actives have a fitted effect of over 60% in size
#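 In this cell-based reporter format, copper sulfate (700 uM final) drives Gal4–ROR gamma fusion expression from a metallothionein promoter in Drosophila Schneider cells; compounds preincubated 1 hr, reporter read after 20 hr at ambient temperature.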
# VP16 counter = counter-screen for ROR gamma inhibitors: Gal4-VP16 reporter; Drosophila S2 Gal4-VP16 UAS-luciferase, luminescence, 20 h; Potency, µM (titrated, usually from 53.6 µM), for the others: at the highest dose activity, negative = inhibition, actives largely listed as inhibitors; 310,000 compounds, 3.5% hits; AID 2546;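 note: Gal4-VP16 expression switched on by copper sulfate through the metallothionein promoter; potency is the fitted concentration of half-maximal effect; % is set by controls: 0 for no effect and ±100 for the full control effect; nearly all actives have a fitted effect of over 50% in size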
# ERG-DNA inh = ERG Ets/DNA interaction inhibition. 370,000 compounds, 0.028% hits. AID 624246. fluorescence polarization, His-ERG Ets domain / labelled DNA. Potency, µM (highest dose often 76.9 µM), without a hit: at the highest dose FP activity, negative = inhibition, actives largely listed as inhibitors; active = well fitted inhibition curve with a large enough effect in the polarisation, with a control signal flat; inconclusive = small, poorly fitted or top-dose-only effect, or effect the other way, or a change in a side signal; inactive = no such curve, though single readings can be large or run the other way; the % refers to the polarisation;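 note: polarization taken with two DNA probes labelled with fluorescein and Texas red; potency is the fitted concentration of half-maximal effect; % of control where 0% means no effect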
# Target sequence (P11308 whole entry, looked up, the tested form may be a part): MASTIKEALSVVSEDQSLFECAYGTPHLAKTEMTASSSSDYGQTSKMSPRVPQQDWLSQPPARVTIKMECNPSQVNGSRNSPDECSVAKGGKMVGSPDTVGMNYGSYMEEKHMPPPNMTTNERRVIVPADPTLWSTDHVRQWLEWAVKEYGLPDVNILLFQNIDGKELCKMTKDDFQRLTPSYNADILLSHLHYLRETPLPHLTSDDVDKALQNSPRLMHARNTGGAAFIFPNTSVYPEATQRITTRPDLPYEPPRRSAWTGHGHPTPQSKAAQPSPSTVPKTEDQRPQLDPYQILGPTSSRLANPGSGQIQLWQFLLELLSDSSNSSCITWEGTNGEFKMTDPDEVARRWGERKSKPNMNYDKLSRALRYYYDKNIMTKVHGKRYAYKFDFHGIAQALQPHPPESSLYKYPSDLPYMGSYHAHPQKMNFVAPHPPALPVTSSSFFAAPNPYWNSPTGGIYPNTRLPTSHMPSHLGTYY
#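 His-tagged ERG Ets domain (1 uM in the protein solution; 300mM KCl, 50mM Tris-HCl, 1mM EDTA, 1mM DTT, pH 7.5) received compound, then a probe mix of 5 nM fluorescein-DNA and 100nM Texas-615-DNA. Fluorescence polarization was read for both dyes.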
# * marks the source's active call; other numbers are inactive results; ? = inconclusive; nt = no result given; ! = not active in a repeat; [ ] = another dose, or the depositor's remark. Unless noted, calls come from the whole dose curve; as a rule, active = well fitted curve in the direction sought with a large enough effect; inconclusive = small, poorly fitted or top-dose-only effect, or another doubt; inactive = no such curve, though single readings can be large; an effect the other way counts as inactive or inconclusive.
SMILES,Giardia kill,a7 integrin act,RORg inh,VP16 counter,ERG-DNA inh
O=C(Nc1nc2c(F)cccc2s1)c1ccco1,-16,19%,?,-3%,2%
Cc1cccc(NC(=S)NC(C)(C)CC(C)(C)C)c1,-9,?,2.2µM*,8.9µM*,-2%
Fc1cccc2sc(Nc3nnc(-c4ccco4)o3)nc12,-19,-20%,0.13µM*,-8%[0.365 µM],1%
S=c1nn[nH]n1C12CC3CC(CC(C3)C1)C2,-9,31%,2.5µM*,7.1µM*,nt
CCCCNC(=O)NNc1nc(Cl)cc(C)c1C#N,1,-2%,-26%,14µM*,0%
CCN(C(=O)CN(C)S(=O)(=O)c1ccc2c(c1)n(C)c(=O)c(=O)n2C)c1cccc(C)c1,nt,nt,nt,nt,-3%
CCCCCCCCn1c(=O)c(C(=O)OC)c(N)c2ccccc21,2,-4%,3.2µM*,4.5µM*,-3%
CC(C)c1ccc(NC(=O)c2cc(S(=O)(=O)NC3CCCCC3)ccc2F)cc1,nt,nt,nt,nt,1%
CC(C)N(C(=S)Nc1cc(S(=O)(=O)N2CCOCC2)ccc1Cl)c1ccccc1,4,0%,2%,-4%,-26%
O=C(Nc1nnc(C2=COCCO2)o1)c1cccc([N+](=O)[O-])c1,12,2%,1µM*,4µM*,5%
COC(=O)c1cc(C(=O)Nc2nnc(CC(C)C)s2)cc([N+](=O)[O-])c1,-19,-17%,13µM*,22µM*,11%
O=C(NNC(=S)NC(=O)c1ccc(Br)cc1)c1ccc([N+](=O)[O-])cc1,-6,0%,11µM*,?,6%
COC(=O)c1ccc(CNC(=O)COC(=O)c2cc(Cl)ccc2O)cc1,-11,19%,nt,nt,-3%
CCOC(=O)c1c(-c2ccc(OC)cc2)csc1/N=C/C1C(=O)CCCC1=O,31,-50%,3.2µM*,?,17%
O=C(CCN1CCC(c2ccccc2)C1)c1ccc2c(c1)OCCO2 (stereo not drawn),3,nt,7.1µM*!,7.1µM*!,-4%
FC(F)(F)c1cccc(NC(=S)NCCc2ccccn2)c1,-6,-60%,4µM*,11µM*,8%
COc1ccc(N(S(=O)(=O)c2ccccc2)S(=O)(=O)c2ccccc2)c(N)c1,-1,-15%,nt,nt,0%
CC1=C2C(=COC(C)C2C)C(=O)C(C(=O)O)=C1O (stereo not drawn),nt,nt,-32%,1%,nt
COC(=O)c1sccc1NC(=O)c1cc(-c2cc(C)ccc2C)nc2ccccc12,-13,-2%,-6%,-1%,-6%
COc1ccc2nc(Nc3sc4c(c3C(N)=O)CCCC4)sc2c1,13,-4%,1.4µM*,3.5µM*,-8%
CC(C)Oc1ccc(CNC(=S)N/N=C/c2ccc([N+](=O)[O-])cc2)cc1,14,-13%,2.5µM*,3.2µM*,nt
O=C(/C=C/c1ccco1)NC(=S)Nc1cccc(C(=O)O)c1,-20,-15%,-6%,-5%,14%
Cc1cccc(C2(c3cccc(C)c3)CC2C(=O)Nc2ccc([N+](=O)[O-])cc2O)c1 (stereo not drawn),15,-63%,-104%,11µM*,5%
COC(=O)CSc1nc2cc(OC)ccc2n1C,-7,?,-44%,0%,4%
Cc1nc2sc3c(c2c(=O)[nH]1)CCCC3,9,-11%,38%,-8%,13%
SMILES,Giardia kill,a7 integrin act,RORg inh,VP16 counter,ERG-DNA inh
COc1ccc(NS(=O)(=O)c2ccc3nc(COc4ccc(C#N)cc4)[nH]c3c2)cc1,-19,9%,-7%,?,nt
O=C(NNC(=O)c1ccc(Cl)nc1)c1ccncc1,-22,-14%,nt,nt,3%
CCN(CC)C(=O)c1cccnc1,nt,nt,0%,-2%,nt
Cc1c(Cl)cn2c(=O)cc(CN(C)Cc3nc4ccccc4c(=O)[nH]3)nc2c1Cl,nt,nt,18µM*,-11%,nt
COc1cc(NC(=S)NC(=O)CCc2ccccc2)cc(OC)c1,21,-12%,0.56µM*,7.1µM*,6%
Cc1ccc2oc(-c3cccc(NC(=S)NC(=O)/C=C/c4ccco4)c3)nc2c1,-3,-28%,3.5µM*,10µM*,16%
CCOC(=O)N1CCN(C(=O)Cc2ccc(C)cc2)CC1,12,-19%,7%,1%,nt

# Source: PubChem (National Center for Advancing Translational Sciences (NCATS))
